# Among all 53,000 sequences or so, about 3,700 (7%) were called active. The entries come from a sample that favours actives as a whole. Values without a mark were called inactive.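 How the source made its calls: active means gene knockdowns whose robust z-score for IL-1 alpha signal is at least 2 or at most -2, so actives lie on both sides; inactive means the rest.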
# Assay: Components of the Cytosolic LPS Sensing Pathway: Gene Identification via Genome-wide siRNA Screen;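 further: robust z of the log signal after scaling to non-targeting control siRNA wells of the plate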
# Details: RAW264.7 macrophages, IL-1a HTRF, actives lie on both sides, screened at 100 nM (by protocol), cells primed 5 h with Pam3CSK4 first
# Method in brief: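 RAW264.7; siRNA 100 nM final, RNAiMAX, 48h 37 degrees C; Pam3CSK4 5 h; LipidA + TransIT-TKO 24 h; IL-1a HTRF; CellTiter-Glo viability; robust z vs negative-control median.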
row,Sequence,z-score
1,GCUAAGUUGGAAUUUCCACTT against Chtop,2.05 (active)
2,GCUCAAAUGUUCUAAAAGCTT against Acmsd,-0.332
3,GGCUGUCUUACAAUGUAAUTT against Gabrb2,-0.638
4,GGCCAGUGAGCAGCAUUAUTT against Krt222,0.787
5,GGAAACUCCCUGAACCGGATT against Zcrb1,2.26 (active)
6,GGACAUGGUCCUUCCUAAATT against Arl8b,0.944
7,GGAAGUUAAUGGGUAAAGUTT against Olfr365,-1.67
8,GCGCAAUGAACGGUUCUACTT against Prepl,3.96 (active)
9,GGUGACAGAUUCUUUGAGGTT against Tti2,0.704
10,GGGCAGUGAAAUCCUGUCUTT against Trim16,-2.81 (active)
11,GCAGUCUUUUGGAUAGGUUTT against Ccni,0.86
12,GCCCUUCAAAAGGAGCAGUTT against Cap1,1.86
13,GGAUUUUACAUUUCUACACTT against Tmprss15,2.14 (active)
14,GUUACACAGGAGUGUGUAATT against Rnase2a,0.573
15,GGAGAAAAUCAAACCAGAUTT against Ddx19b,0.823
16,GCAUCGCAUUUAAAUAGAATT against 4833408A19Rik,0.965
17,GGCUCAAAACCACACCACUTT against Olfr477,-2.75 (active)
18,CCUAGGUGUCGUACACAAATT against Galns,2.45 (active)
19,GGACAUGGAACUGGAUGAATT against Ciita,-2.49 (active)
20,GGAGGCAAAAAUGAUGCUATT against Slpi,1.97
21,GGUAUGCACUCACACCAGATT against Mus81,0.73
22,CGUCUAGGAAGGAAACAGGTT against Stk32a,-1.54
23,GGACCAAGGAUGUUCGCUUTT against Cnr2,1.14

row,Sequence,z-score
1,GGGCAAGGAGACAGAAUUCTT against Fgf18,0.927
2,GGUUAGCCAGCUGAAUCAATT against Cxxc4,1.89
3,GCACUUUACGAGUAUGUAATT against Gnl1,-1.74
4,GGUACUCACAUCUCCAAAGTT against Zfp948,-0.881
5,GGCAGUAAUAGGAGACCAUTT against Ces1d,2.76 (active)
6,CCUAAACUCAGUGCCUCAGTT against Mrps36,0.579
7,GGAAAUUGGUCCAGUUAUUTT against Magee1,1.37
8,GGAAACUUCUUCCCGGUUGTT against Gsdmc,1.16
9,GGAUGGCAGCUUUGACCUUTT against Cdc42ep2,0.566
10,UUCCAUUCAUAUGUCUUGATT against Tas2r109,0.00348
11,GGUUCAUGAAUGACAAACUTT against Sult4a1,0.383
12,GCUCGAGAAGAGUUUGUUATT against 1700030J22Rik,0.933
13,CGUGUACCAGCUACCUAAGTT against Phc2,-1.31
14,GGGUGUACCUUAUGUAUUATT against Prpf4,1.03
15,GCGAACUCGGGAAACAACUTT against Rnf4,-0.0525
16,GGAGUUGUAGUGAGGGUCATT against Fcgbp,-0.971
17,GGAGAUCGAUAUUCGACUATT against 4933434E20Rik,-2.48 (active)
18,GGACACAAGUUUUCAGAUCTT against Elmod2,3.02 (active)
19,GCUACGUUUUUUACCUCCATT against Bak1,0.0106
20,GGUGAUGCUGGAAUCUUCCTT against Svop,0.216
21,GGUUCUUUGGAAUGCUUUUTT against Myl12a,2.76 (active)
22,GGAUUCCUGAUUUCUUCAUTT against Snip1,0.915
23,GGAGAUUCGGACAAAGUGATT against Rhcg,-1.31

row,Sequence,z-score
1,GGACUGAAGGAUGCCUCAATT against Cngb1,0.78
2,GGUAGAAUCCGGUUACCACTT against Tox,0.704
3,CCAAAUCUCUCAAUUUAGGTT against Taf9b,0.265
4,GGCACUAAUGGAGAGACUGTT against Nr6a1,3.53 (active)
5,GGAGAGGAAUCAAGUGGUGTT against Lig1,-1.04
6,GCACCAAUAUUAGGCUGACTT against Noct,1.73
7,GGCAAAGGACUUCAUGGCUTT against B4galt4,-1.42
8,GGGCCUGAAAAGACCAUCATT against Olfr124,-0.424
9,GGAUAAGAGAAAAACAGAATT against Ect2,0.141
10,GGCCUUUCAUGAAAGCUCATT against Ublcp1,-3.07 (active)
11,GGCAGAAAGCAAAAUGUUUTT against Gata3,-4.28 (active)
12,GGUUUACUGGCCAAGAUGGTT against 4930579K19Rik,-0.327
13,GGAAUAAGGAAGUUAUUGGTT against Olfr706,-0.356
14,GGAGAAGUUUAAGGAGAUUTT against Dnajb5,1.54
15,GGGACAACCUGGAUGACAUTT against Coq6,-0.0644
16,GCUCUGUUCACCUACCCGATT against Anapc16,0.264
17,GGAUCCUUAAUCGAUACACTT against Gng3,2.38 (active)
18,GCCAAGACCUAUGAGUAUATT against Naaladl1,1.33
19,CCAUUCUUAUUGUUGAGAATT against Nek9,-0.793
20,GCAUGGACAGUUAUGUAUATT against Slc5a6,-0.207
21,GGAAUGUGGUUUCCUGUUATT against Fscn3,0.502
22,GCAUAGCCACAAGGUUAAUTT against Nat8f4,0.35
23,GGAACCAACCAGGAGAAAUTT against Ms4a4d,-2.58 (active)

# From PubChem BioAssay AID1508600 (Functional Genomics Laboratory (NCATS/FGL), 2020)
